# Measured values published in PubChem BioAssay.
# For some of these results: Potency and affinity values are given separately. Records with an inconclusive call do not appear. Some of the results follow. A call without a number means that no potency is given here. Calls of active or inactive are those of the source. Unless noted, how the calls were made is not given here.
# What was measured:
# [1] = general cell-killing toxicity readout – plate reader, dry powder samples, cytotoxicity control for PAX8 inhibitor project, dose response (AID 743021)
# [2] = CMV-driven luciferase expression suppression in HEK293 – cell-based, luminescence, dry powder, counter-screen for Pax8 inhibitor project, dose response (AID 743020;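 active means signal-lowering compounds whose fitted half-maximal concentration is at or below twice the top tested dose in every run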;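 further: HEK293 cells stably expressing the CMV luciferase reporter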)
# [3] = toxicity toward HepG2 liver cells – cell-based, plate reader, cherry-pick, antagonist series, cytotoxicity control, dose response (AID 743416)
# [4] = IGROV1 cell killing – plate reader, dry powder samples, PAX8 inhibitor project, dose response (AID 743043);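 further: more negative means fewer viable cells or more cytotoxicity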
# [5] = toxicity toward immortalized ovarian surface epithelium – cell-based, plate reader, dry powder samples, cytotoxicity control for PAX8 inhibitor project, dose response (AID 743045);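 further: more negative values mean more cell killing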
# [6] = A2780 cell killing – plate reader, dry powder samples, cytotoxicity control, dose response (AID 743046)
# [7] = OVCAR8 cell viability loss – plate reader, dry powder samples, PAX8 project, dose response (AID 743197)
# [8] = OVCAR-3 cell viability loss – plate reader, dry powder samples, PAX8 inhibitor project, dose response (AID 743044); settings: max activity: at 35 µM, stronger effect = lower value unless noted
# [9] = Ring1 de-repression measured by qPCR – cell-based, mouse ESC, RT-qPCR, cherry-pick, esBAF inhibitor project, confirmation (AID 743176;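 active means Ring1 gene expression raised more than 2-fold over untreated cells in both replicates at either tested dose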;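 further: Ring1 transcript normalised to actin housekeeping signal by TaqMan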); settings: mouse ESC E14, Ring1 mRNA RT-qPCR fold change, stronger effect = higher value
# [10] = Fgf4 repression measured by qPCR – cell-based, mouse ESC, RT-qPCR, cherry-pick, esBAF inhibitor project, confirmation (AID 743177;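 active means Fgf4 expression under 0.8 fold of control in both repeat measurements at one or both tested doses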;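 further: Fgf4 transcript normalised to actin in duplex TaqMan qPCR; cells exposed to compound for 24 h before lysis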); settings: mouse ESC E14, Fgf4 mRNA qPCR fold change, stronger effect = lower value
# [11] = Bmi1 mRNA increase in mouse ESCs – cell-based, RT-qPCR, mouse ESC, single point, cherry-pick, confirmation (AID 743180;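 active means Bmi1 expression fold change above 6 at either tested concentration, seen in replicate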); settings: mouse ESC E14, Bmi1 mRNA qPCR fold, stronger effect = higher value
# [12] = viability loss in A549 cells – cell-based, plate reader, single point, cherry-pick, cytotoxicity control (AID 743188); settings: at 25 µM
# [13] = viability loss in HepG2 cells – cell-based, plate reader, single point, cherry-pick, cytotoxicity control (AID 743189; in the data active means activity change below about -50%); settings: at 25 µM, stronger effect = lower value
# [14] = viability loss in HEK293 cells – cell-based, plate reader, single point, cherry-pick, cytotoxicity control (AID 743190; in the data active means activity change below about -38%, passing the limit was not always enough); settings: at 25 µM
# [15] = A549 cell cytotoxicity, dose response, cytotoxicity control, plate reader, cherry-pick, antagonist series (AID 743412)
smiles,measurement,setting,value
C=C1C(=O)C2=CC1CCC(=O)C1(C)CCC(OC(C)=O)C(C)(C)C1CC2O (configuration not stated),outcome,[1],inactive
Cc1ccsc1/C=N/Nc1cccc(C(=O)O)c1,outcome,[2],inactive
same,outcome,[1],inactive
same,outcome,[3],inactive
Cc1cc(C2=NNC(=NC3CC3)SC2)c(C)n1-c1ccccc1F,outcome,[1],inactive
Cc1ccc(S(=O)(=O)Nc2ccc3c(c2)CC(=O)N([C@H](C)CO)C[C@H](C)[C@H](CN(C)S(=O)(=O)c2ccc(F)cc2)O3)cc1,outcome,[2],inactive
same,outcome,[1],inactive
same,outcome,[4],inactive
same,outcome,[5],inactive
same,outcome,[6],inactive
same,outcome,[7],inactive
C[C@H](CO)N1C[C@H](C)[C@H](CN(C)S(=O)(=O)c2ccc(Cl)cc2)OCCCC[C@H](C)Oc2ccc(NC(=O)Nc3ccc(C(F)(F)F)cc3)cc2C1=O,outcome,[2],inactive
same,outcome,[4],inactive
same,outcome,[5],inactive
same,outcome,[7],inactive
C[C@@H]1CN([C@@H](C)CO)C(=O)Cc2cc(NS(=O)(=O)c3ccc(Cl)cc3)ccc2O[C@H]1CN(C)Cc1ccc(Oc2ccccc2)cc1,outcome,[2],inactive
same,outcome,[1],inactive
same,outcome,[5],inactive
same,outcome,[6],inactive
CCOC(=O)c1c(-c2ccc(F)cc2)csc1NC(=O)CN1C(=O)NC2(CCCCC2C)C1=O (configuration not stated),outcome,[1],inactive
C[C@H]1CN([C@@H](C)CO)C(=O)Cc2cc(NC(=O)NC3CCCCC3)ccc2O[C@H]1CN(C)S(=O)(=O)c1ccc(Cl)cc1,outcome,[2],inactive
same,outcome,[1],inactive
same,outcome,[4],inactive
same,outcome,[5],inactive
same,outcome,[6],inactive
same,outcome,[7],inactive
O=C1CN(C(=O)Cn2ncc(Cl)c(Cl)c2=O)c2ccccc2N1,outcome,[1],inactive
COc1cccc(-c2ccc([C@H]3[C@@H](CO)N(C(=O)Cc4ccccc4)[C@H]3C#N)cc2)c1,outcome,[2],inactive
same,outcome,[1],inactive
same,outcome,[4],inactive
same,outcome,[5],inactive
same,outcome,[7],inactive
COc1ccc(S(=O)(=O)Nc2ccc3c(c2)C(=O)N([C@@H](C)CO)C[C@H](C)[C@@H](CN(C)Cc2ccc(C(F)(F)F)cc2)OCCCC[C@H](C)O3)cc1,outcome,[2],inactive
same,outcome,[1],inactive
same,outcome,[5],inactive
same,outcome,[6],inactive
C[C@H](CO)N1C[C@H](C)[C@H](CN(C)Cc2ccc(C(F)(F)F)cc2)OCCCC[C@H](C)Oc2ccc(NS(=O)(=O)c3ccccc3)cc2C1=O,outcome,[2],inactive
same,outcome,[5],inactive
same,outcome,[6],inactive
C[C@H]1CCCCO[C@@H](CN(C)Cc2ccc(C(F)(F)F)cc2)[C@@H](C)CN([C@@H](C)CO)C(=O)c2cc(NC(=O)c3ccccc3)ccc2O1,outcome,[2],inactive
same,outcome,[1],inactive
same,outcome,[5],inactive
same,outcome,[6],inactive
CCCn1c(C)cc(C(=O)CN2C(=O)c3ccccc3S2(=O)=O)c1C,outcome,[2],inactive
same,outcome,[1],inactive
same,outcome,[4],inactive
same,outcome,[8],inactive
same,outcome,[6],inactive
same,outcome,[3],inactive
C[C@@H]1CCCCO[C@H](CN(C)C(=O)C2CCCCC2)[C@@H](C)CN([C@@H](C)CO)C(=O)c2cc(NC(=O)Nc3ccc(F)cc3)ccc2O1,outcome,[2],inactive
same,outcome,[1],inactive
same,outcome,[5],inactive
CCCC1=Nc2cc(C(=O)NCCCOCC)ccc2Sc2ccccc21,outcome,[1],inactive
CCN(CC(=O)Nc1c(F)cccc1F)C(=O)c1cc(S(=O)(=O)N(C)C)ccc1N1CCCC1,outcome,[2],inactive
same,outcome,[1],inactive
same,outcome,[8],inactive
same,outcome,[5],inactive
same,outcome,[6],inactive
COc1ccc(C(=O)c2ccc(Cl)c([N+](=O)[O-])c2)cc1,outcome,[1],inactive
Cc1ccc(S(=O)(=O)N(C)C[C@H]2Oc3cc(C#Cc4ccncc4)ccc3S(=O)(=O)N([C@@H](C)CO)C[C@@H]2C)cc1,outcome,[2],inactive
same,outcome,[1],inactive
same,outcome,[4],inactive
same,outcome,[5],inactive
same,outcome,[6],inactive
Cc1noc(C)c1S(=O)(=O)N(C)C[C@H]1OCCCC[C@@H](C)Oc2ccc(NS(=O)(=O)c3ccc(Cl)cc3)cc2C(=O)N([C@@H](C)CO)C[C@@H]1C,outcome,[2],inactive
same,outcome,[1],inactive
same,outcome,[4],inactive
same,outcome,[5],inactive
COc1cc(-c2cnc3c(NC=O)cc(-c4ccccc4)cn23)cc(OC)c1OC,outcome,[1],inactive
C#CCN(C[C@@H]1[C@@H](OC(=O)NCC2CCCCC2)[C@@H](OC(=O)NCC2CCCCC2)Cn2c(=O)ccc(=O)n21)S(=O)(=O)c1ccc(C)cc1,outcome,[1],inactive
COC(=O)[C@@]1(CCS(=O)(=O)c2ccccc2)N=C(c2ccc(OCCCO)cc2)O[C@H]1c1ccccc1,outcome,[1],inactive
same,outcome,[4],inactive
same,outcome,[5],inactive
same,outcome,[6],inactive
Cn1nnnc1Sc1ncnc2scc(-c3cccc(S(C)(=O)=O)c3)c12,outcome,[1],inactive
C[C@@H]1CN([C@H](C)CO)C(=O)c2cc(NS(=O)(=O)c3ccccc3)ccc2O[C@@H](C)CCCCO[C@@H]1CN(C)Cc1ccc(C(F)(F)F)cc1,outcome,[5],inactive
O=C(Nc1cccc(-c2ccc(N3CCCCC3)nn2)c1)C(F)(F)F,outcome,[1],inactive
CCCC(=O)NC(c1ccc(C(C)C)cc1)c1ccc2cccnc2c1O (configuration not stated),outcome,[1],inactive
COc1ccc(CCNc2nnc(Sc3nnnn3-c3ccccc3)s2)cc1OC,outcome,[1],inactive
C=C(C(=O)c1ccccc1)C(C(=C)C(=O)c1ccccc1)c1ccc(OC)cc1,outcome,[1],inactive
Cc1nc(-c2ccccc2)sc1-c1nnc(C2CC2)o1,fold change,"[9]; Ring1 fold increase, at 7 µM",1.23
same,fold change,[9]; at 33 µM,1.31 (inactive)
same,Fgf4 expression fold change,"[10]; Fgf4 expression, at 7 µM",0.99
same,Fgf4 expression fold change,[10]; at 33 µM,1.05 (inactive)
same,fold change,"[11]; Bmi1 de-repression, at 7 µM",1.21
same,fold change,[11]; at 33 µM,1.79 (inactive)
same,cell viability change % (negative = cytotoxic),[12],1.56% (inactive)
same,"activity change, negative = inhibition",[13],-14.2% (inactive)
same,"activity change, negative = inhibition",[14],-0.816% (inactive)
Brc1ccc(-n2cc(-c3ccccc3)c3c(NN4CCOCC4)ncnc32)cc1,outcome,[1],inactive
CN(C(=O)OC(C)(C)C)c1ccc(-c2nc3ccccc3s2)cc1,outcome,[1],inactive
same,outcome,[15],inactive
Cc1cc(C(C)(C)C)cc(C)c1Cn1c2[n+](c3ccc(C(F)(F)F)cc31)CCCCC2,outcome,[1],inactive
N#C[C@H]1[C@@H](c2ccc(C3=CCCC3)cc2)[C@@H](CO)N1C(=O)NC1CCCCC1,outcome,[1],inactive
same,outcome,[4],inactive
same,outcome,[8],inactive
same,outcome,[6],inactive
COc1cccc(C#Cc2ccc([C@@H]3[C@@H](C#N)N(C(=O)C4CCCCC4)[C@@H]3CO)cc2)c1,outcome,[1],inactive
same,outcome,[4],inactive
same,outcome,[8],inactive
same,outcome,[5],inactive
same,outcome,[6],inactive
CCC(=O)NC(c1ccc(C)cc1)c1ccc2cccnc2c1O (configuration not stated),outcome,[1],inactive
COCC(=O)N1[C@H](CO)[C@H](c2ccc(-c3cccnc3)cc2)[C@@H]1C#N,outcome,[1],inactive
same,outcome,[4],inactive
same,outcome,[8],inactive
same,outcome,[5],inactive
same,outcome,[6],inactive
Cn1c(CCN2CCCC2)nc2cc(NS(=O)(=O)c3ccc(Cl)cc3)ccc21,outcome,[1],inactive
same,outcome,[5],inactive
same,outcome,[6],inactive
Oc1cccc2cc(Nc3ccccc3)cnc12,outcome,[1],inactive
